Sampled rows, rich in hits. Any-hit rate of the full collection: about 17%.
TDP1 cell CPT – growth inhibition of DT40 Tdp1-/-;hTDP1 cells with camptothecin (screen for TDP1 inhibitors) | chicken DT40 Tdp1-/-;hTDP1 cells + 20 nM CPT, ATP luminescence, 48 h | Potency, µM (highest dose often 46.2 µM), actives largely listed as inhibitors | 12% of 420,000 active; also: nearly all actives have a fitted effect of over 55% in size
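Cell growth measured by CellTiter-Glo luminescence after a minimum 48 h, 37 C compound exposure with 20 nM CPT in Tdp1-knockout DT40 cells stably expressing hTDP1, seeded 400/well; qHTS titration format.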
TGFb SMAD3 inh – inhibitors of TGF-b signaling. Potency, µM (doses to about 46.1 µM), most hits filed as inhibitors. HepG2 CAGA-GFP TGF-b/SMAD3 reporter, GFP fluorescence, 18 h; TGF-beta stimulated, 500 pg/mL final. 1.2% of 410,000 active; also: nearly all actives have a fitted effect of over 65% in size
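HEPG2 CAGA-GFP reporter cells (1000/well, DMEM with 1% FBS) received compounds, then recombinant TGF-beta at 500 pg/mL final for 18 hours at 37 degrees C. Per-cell GFP summed per well was normalised to unstimulated and stimulated DMSO controls before curve fitting.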
HepG2 tox-1 – counter-screen for TGF-b inhibitors: cytotoxicity in HepG2 cells. HepG2 CAGA-GFP viability, ATP luminescence, 18 h. Potency, µM (doses to about 46.1 µM), hits mostly cytotoxic. 0.76% of 410,000 active. AID 588856
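CellTiter-Glo luminescence gave cytotoxicity after 18 hours at 37 degrees C. The cells were HepG2 CAGA-GFP in 1% FBS DMEM, stimulated with 500 pg/mL TGF-beta after compound addition. %Activity was normalised to no-cell wells (complete cell-killing) and DMSO (no toxicity), and curves were fitted and classified.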
ATXN viability – viability counter-screen for ATXN expression inhibitors; S2 cells (HEK-293 line with an ATXN2-luciferase reporter) viability, CellTiter-Fluor protease fluorescence, 24 h; Potency, µM (highest dose often 56.7 µM), usual class: cytotoxic; 0.49% of 400,000 active; AID 651635; also: nearly all actives have a fitted effect of over 40% in size
TDP1 cell noCPT – qHTS for Inhibitors of human tyrosyl-DNA phosphodiesterase 1 (TDP1): qHTS in cells in absence of CPT; AID 686978, 2013; Potency, µM (top dose mostly 46.2 µM), hits mostly inhibitors; 15% of 420,000 active; DT40 Tdp1-/- hTDP1 cells, no CPT, ATP luminescence, 48 h; also: nearly all actives have a fitted effect of over 55% in size
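Readout: luminescence from CellTiter-Glo after 30 min in the dark at RT. Cells: DT40 Tdp1-/- with stable hTDP1, 400/well. Exposure: compounds alone, ≥48 hr, 37 °C.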
ATXN2 expr inh – ATXN2 expression inhibition; Potency, µM (series often up to 57 µM), most hits filed as inhibitors; HEK-293 ATXN2-luciferase reporter, luminescence, 24 h; 0.72% of 360,000 active; also: nearly all actives have a fitted effect of over 55% in size
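qHTS (up to 57 uM final) was run with 24 h compound exposure of reporter cells at 37 °C. Each well was multiplexed: SteadyGlo luminescence measured ATXN2-luciferase expression after a fluorogenic Gly-Phe-AFC viability readout (25 uM final).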
TGFb confirm – TGF-b pathway inhibition, cherry-pick retest; shares compounds with TGFb SMAD3 inh; Potency, µM (series often up to 46.1 µM), most hits filed as inhibitors; HepG2 CAGA-GFP TGF-b reporter, GFP fluorescence, 18 h; cells stimulated with TGF-beta, 500 pg/mL; 63% of 1,600 active; AID 720534; also: nearly all actives have a fitted effect of over 65% in size
HepG2 tox-2 – counter-screen for TGF-b inhibitors: cytotoxicity in HepG2 cells | shares compounds with TGFb SMAD3 inh | HepG2 CAGA-GFP viability, ATP luminescence, 18 h; cells stimulated with TGF-beta, 500 pg/mL | Potency, µM (doses to about 46.1 µM), usual class: inhibitors | 27% of 1,600 active | AID 720535; also: nearly all actives have a fitted effect of over 70% in size
TGFb CCL64 inh – orthogonal confirmation of TGF-b inhibitors in CCL64 cells. CCL64 CAGA-GFP reporter, TGF-b stimulated, GFP fluorescence, 18 h. 41% of 1,600 active. shares compounds with TGFb SMAD3 inh. Potency, µM (highest dose often 46.1 µM), actives largely listed as inhibitors. AID 720536; also: nearly all actives have a fitted effect of over 65% in size
TGFb COP inh – validation of TGF-b inhibitors in HepG2 COP promoter reporter; shares compounds with TGFb SMAD3 inh; HepG2 COP-GFP TGF-b reporter, GFP fluorescence, 18 h; cells stimulated by added recombinant TGF-beta; Potency, µM (highest dose often 46.1 µM), actives largely listed as inhibitors; 3% of 1,600 active; AID 720537; also: nearly all actives have a fitted effect of over 70% in size
Hits are given with their value; ! = repeats disagree; [ ] = remark or other dose. Calls follow the shape of the dose curve; as a rule, active = well fitted curve in the direction sought with a large enough effect; inconclusive = small, poorly fitted or top-dose-only effect, or another doubt; inactive = no such curve, though single readings can be large; an effect the other way counts as inactive or inconclusive.

For COc1ccc(OC)c(CNC(=O)C2CCN(c3ncnc4c3nc3n4CCCCC3)CC2)c1 the results were TDP1 cell CPT inactive, TGFb SMAD3 inh inactive, HepG2 tox-1 inactive and TDP1 cell noCPT inactive.
`Cn1ncc2c(Nc3ccc(O)cc3)nc(Cl)nc21` gave TDP1 cell CPT inactive, TGFb SMAD3 inh inactive, HepG2 tox-1 inactive, ATXN viability inactive, TDP1 cell noCPT inactive and ATXN2 expr inh inactive.
`Cc1ccc(NC(=O)CN(C)S(=O)(=O)c2ccc3c(c2)n(C)c(=O)c(=O)n3C)cc1F` gave TDP1 cell CPT inactive, TGFb SMAD3 inh inactive, HepG2 tox-1 inactive, ATXN viability inactive, TDP1 cell noCPT inactive and ATXN2 expr inh inactive.
Screening Cc1oc(-c2ccccc2NC(=O)c2ccsc2)nc1CN(C)CC1CC=CCC1 (centres undefined) returned TDP1 cell CPT inactive[9.04 µM], ATXN viability inactive and TDP1 cell noCPT inactive.
`CN(C)C(=O)CSc1ccc(S(=O)(=O)N2CCCC2)cn1` gave TDP1 cell CPT inactive, TGFb SMAD3 inh inactive, HepG2 tox-1 inactive, ATXN viability inactive, TDP1 cell noCPT inactive and ATXN2 expr inh inactive.
`O=C(O)C(CCCCNS(=O)(=O)c1ccc(F)cc1)NS(=O)(=O)c1ccc(F)cc1` (centres undefined) gave TDP1 cell CPT inactive, TGFb SMAD3 inh inactive, HepG2 tox-1 inactive, ATXN viability inactive, TDP1 cell noCPT inactive and ATXN2 expr inh inactive.
CCOc1cc(/C=N/NS(=O)(=O)c2ccccc2)ccc1OS(=O)(=O)c1ccc(C)cc1 was read as TDP1 cell CPT inconclusive, TGFb SMAD3 inh inactive, HepG2 tox-1 inactive, ATXN viability inconclusive, TDP1 cell noCPT inactive and ATXN2 expr inh inactive.
For CCc1ccc(OCC(=O)Nc2ccc(Cl)c(-c3nc4ncccc4o3)c2)cc1 the results were TDP1 cell CPT inconclusive, TGFb SMAD3 inh inactive, HepG2 tox-1 inactive, ATXN viability inactive, TDP1 cell noCPT inconclusive and ATXN2 expr inh inactive.
`CCc1nc2ccc(C(=O)NCCOc3ccc(OC)cc3)cn2c1N(C)Cc1nccn1C` gave TDP1 cell CPT inactive, TGFb SMAD3 inh inactive, HepG2 tox-1 inactive, ATXN viability inactive, TDP1 cell noCPT inactive and ATXN2 expr inh inactive.
For Cc1cc(Cl)ccc1C(=O)C1CCCN(C(=O)c2ccsc2)C1 (centres undefined) the results were TDP1 cell CPT inconclusive, TGFb SMAD3 inh inconclusive, HepG2 tox-1 inactive, ATXN viability inconclusive, TDP1 cell noCPT inconclusive and ATXN2 expr inh inactive.
Screening Cc1ccc(C)c(OCc2cc(C(=O)N3CCN(c4ccccc4)CC3)no2)c1 returned TDP1 cell CPT inconclusive, TGFb SMAD3 inh inactive, HepG2 tox-1 inactive, ATXN viability inactive, TDP1 cell noCPT inactive and ATXN2 expr inh inactive.
Screening O=C(Nc1ccc2nc(SCC(=O)N3CCCC3)sc2c1)c1ccccc1 returned TDP1 cell CPT inactive, TGFb SMAD3 inh inconclusive, HepG2 tox-1 inactive and TDP1 cell noCPT inactive.
For CC(=O)Nc1ccc2c(c1)-c1ccc(F)cc1C2 the results were TDP1 cell CPT inconclusive, TGFb SMAD3 inh 10µM, HepG2 tox-1 inactive, ATXN viability inactive, TDP1 cell noCPT inconclusive, ATXN2 expr inh inactive, TGFb confirm inconclusive, HepG2 tox-2 inconclusive, TGFb CCL64 inh inactive and TGFb COP inh inactive.
`c1ccc(CNc2nc(NCCc3ccncc3)c3sccc3n2)cc1` gave TDP1 cell CPT 18.4µM, TGFb SMAD3 inh 2.24µM, HepG2 tox-1 inactive, ATXN viability inconclusive, TDP1 cell noCPT 10.3µM, ATXN2 expr inh inactive, TGFb confirm 1.46µM, HepG2 tox-2 7.31µM, TGFb CCL64 inh 4.61µM and TGFb COP inh inactive.
COC(=O)c1ccc(C)c(NS(=O)(=O)c2ccc(OC)cc2)c1 was read as TDP1 cell CPT 0.291µM, TGFb SMAD3 inh inconclusive, HepG2 tox-1 inactive, ATXN viability inconclusive, TDP1 cell noCPT 0.231µM, ATXN2 expr inh inactive, TGFb confirm inconclusive, HepG2 tox-2 inactive, TGFb CCL64 inh inconclusive and TGFb COP inh inactive.
For COc1ccc(CNc2nc(-c3ccccc3)nn2C(=O)c2ccc([N+](=O)[O-])cc2)cc1 the results were TDP1 cell CPT inactive, TGFb SMAD3 inh inactive, HepG2 tox-1 inactive, ATXN viability inactive, TDP1 cell noCPT inactive and ATXN2 expr inh inactive.
`Cc1cccc(CCNC(=O)c2cccc3c2C(=O)N(C2CCCCC2)C3)c1` gave TDP1 cell CPT inconclusive, TGFb SMAD3 inh 12.6µM, HepG2 tox-1 inactive, ATXN viability inactive, TDP1 cell noCPT inactive, ATXN2 expr inh inactive, TGFb confirm 14.6µM, HepG2 tox-2 inactive, TGFb CCL64 inh inconclusive and TGFb COP inh inactive.
For CCN(CC)S(=O)(=O)c1cccc(C(=O)N[C@H](C(=O)Nc2nc3ccc(F)cc3s2)C(C)C)c1 the results were TDP1 cell CPT 16.4µM, TGFb SMAD3 inh 7.94µM, HepG2 tox-1 inactive, ATXN viability inactive, TDP1 cell noCPT 14.6µM, ATXN2 expr inh inconclusive, TGFb confirm 4.11µM, HepG2 tox-2 inconclusive, TGFb CCL64 inh inconclusive and TGFb COP inh inactive.
`CCCCCCN1C[C@H](n2cc(-c3ccc(F)cc3)nn2)[C@@H](O)C[C@@H]1c1ccc(Cl)cc1` gave TDP1 cell CPT inconclusive, TGFb SMAD3 inh 7.08µM, HepG2 tox-1 11.2µM, TDP1 cell noCPT 16.4µM, ATXN2 expr inh 31.6µM, TGFb confirm 20.6µM, HepG2 tox-2 inconclusive, TGFb CCL64 inh 18.4µM and TGFb COP inh inconclusive.
